According to PubChem BioAssay AID1159580 (chemical genetic matrix, 2015):
The whole screen tested about 5,500 compounds, of which about 2,000 (36%) were called active. Roughly 18% stayed inconclusive and do not appear here. Rule as the data show it: active = normalized growth mostly below about 0.91 (no sharp cut-off); inconclusive = no clear call, values can overlap the other calls; inactive = mostly above about 0.92. The list shows a part of the results.

Assay: chemical genetic growth profiling, strain panel (AID 1159580);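 also: tested at 20 µM; growth read once vehicle control cultures reached saturation at 30 °C; 1 = growth at the plate median or of vehicle wells; lower values mean less growth of the strain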
Settings: growth OD
[1] = S. cerevisiae deletion strains, locus YDR150W, strain NUM1, active compounds read low
[2] = S. cerevisiae deletion strains, locus YMR307W, strain GAS1, active compounds read low
[3] = S. cerevisiae deletion strains, locus YPL055C, strain LGE1, active compounds read low

Measured: normalized growth

CCC1(O)CC2CN(CCc3c([nH]c4ccccc34)[C@@](C(=O)OC)(c3cc4c(cc3OC)N(C)C3[C@]45CCN4CC=C[C@@](CC)([C@@H](OC(C)=O)[C@]3(O)C(=O)OC)[C@H]45)C2)C1 (stereo partly specified)
inactive: S. cerevisiae deletion strains, locus YAL040C, strain CLN3, active compounds read low 1 | S. cerevisiae deletion strains, locus YCL061C, strain MRC1 (second series), active compounds read low 1 | [1] 1.01 | S. cerevisiae deletion strains, locus YDR363W, strain ESC2, active compounds read low 0.993 | S. cerevisiae deletion strains, locus YER002W, strain NOP16, active compounds read low 1.06 | S. cerevisiae deletion strains, locus YMR263W, strain SAP30, active compounds read low 0.996 | [2] 0.985 | S. cerevisiae deletion strains, locus YNL175C, strain NOP13, active compounds read low 1.02 | S. cerevisiae deletion strains, locus YNL197C, strain WHI3, active compounds read low 1.03 | S. cerevisiae deletion strains, locus YNL224C, strain SQS1, active compounds read low 1.04 | S. cerevisiae deletion strains, locus YOR083W, strain WHI5 (second series), active compounds read low 1.07 | [3] 1.01 | S. cerevisiae deletion strains, locus YPL241C, strain CIN2, active compounds read low 0.994

COC(=O)c1c(C)c2c(c(C)c1OC)OC(=O)c1c(C)c(Cl)c(OC)c(Cl)c1O2
active: S. cerevisiae deletion strains, locus YKL009W, strain mrt4, active compounds read low 1.37 [resistant] | S. cerevisiae deletion strains, locus YKL085W, strain MDH1 (second series), active compounds read low 1.23 [resistant] | S. cerevisiae deletion strains, locus YKL085W, strain MDH1, active compounds read low 1.23 [resistant]
inactive: S. cerevisiae deletion strains, locus YBR021W, strain FUR4, active compounds read low 0.99 | S. cerevisiae deletion strains, locus YBR229C, strain ROT2, active compounds read low 1.01 | S. cerevisiae deletion strains, locus YCL029C, strain bik1, active compounds read low 1.02 | S. cerevisiae deletion strains, locus YDL035C, strain GPR1, active compounds read low 1.03 | S. cerevisiae deletion strains, locus YDL074C, strain BRE1, active compounds read low 1.04 | S. cerevisiae deletion strains, locus YDL101C, strain DUN1, active compounds read low 1.02 | S. cerevisiae deletion strains, locus YDL134C, strain PPH21, active compounds read low 1.01 | S. cerevisiae deletion strains, locus YDL185W, strain tfp1, active compounds read low 1.01 | S. cerevisiae deletion strains, locus YDL192W, strain arf1, active compounds read low 1.02 | S. cerevisiae deletion strains, locus YDR101C, strain arx1, active compounds read low 1 | [1] 1.02 | S. cerevisiae deletion strains, locus YDR162C, strain NBP2, active compounds read low 1.03 | S. cerevisiae deletion strains, locus YDR318W, strain mcm21, active compounds read low 1.02 | S. cerevisiae deletion strains, locus YDR388W, active compounds read low 1.02 | S. cerevisiae deletion strains, locus YDR502C, strain sam2, active compounds read low 1.03 | S. cerevisiae deletion strains, locus YEL061C, strain CIN8, active compounds read low 1.01 | S. cerevisiae deletion strains, locus YER110C, active compounds read low 1.02 | S. cerevisiae deletion strains, locus YER155C, strain BEM2, active compounds read low 0.998 | S. cerevisiae deletion strains, locus YER167W, strain BCK2, active compounds read low 1.03 | S. cerevisiae deletion strains, locus YGL078C, strain dbp3, active compounds read low 1.01 | S. cerevisiae deletion strains, locus YGL086W, strain mad1, active compounds read low 1.03 | S. cerevisiae deletion strains, locus YGL248W, strain PDE1, active compounds read low 1.01 | S. cerevisiae deletion strains, locus YGR135W, strain pre9, active compounds read low 1.03 | S. cerevisiae deletion strains, locus YGR229C, strain SMI1, active compounds read low 1.06 | S. cerevisiae deletion strains, locus YGR252W, strain gcn5, active compounds read low 1.01 | S. cerevisiae deletion strains, locus YHR030C, strain SLT2, active compounds read low 1.02 | S. cerevisiae deletion strains, locus YHR079C, strain IRE1 (second series), active compounds read low 1.01 | S. cerevisiae deletion strains, locus YHR094C, strain hxt1, active compounds read low 1.02 | S. cerevisiae deletion strains, locus YHR129C, strain ARP1, active compounds read low 1.01 | S. cerevisiae deletion strains, locus YHR200W, strain rpn10, active compounds read low 1.02 | S. cerevisiae deletion strains, locus YIL066C, strain RNR3, active compounds read low 1.04 | S. cerevisiae deletion strains, locus YIL073C, strain SPO22, active compounds read low 1.09 | S. cerevisiae deletion strains, locus YIL125W, strain kgd1, active compounds read low 1.01 | S. cerevisiae deletion strains, locus YIR030C, strain dcg1, active compounds read low 1.01 | S. cerevisiae deletion strains, locus YJL095W, strain BCK1, active compounds read low 1.04 | S. cerevisiae deletion strains, locus YJL134W, strain LCB3, active compounds read low 1.01 | S. cerevisiae deletion strains, locus YJL168C, strain set2, active compounds read low 1.02 | S. cerevisiae deletion strains, locus YJL187C, strain SWE1 (second series), active compounds read low 1.03 | S. cerevisiae deletion strains, locus YJR043C, strain POL32, active compounds read low 1.03 | S. cerevisiae deletion strains, locus YKL068W, active compounds read low 1.04 | S. cerevisiae deletion strains, locus YKR001C, strain vps1, active compounds read low 1.01 | S. cerevisiae deletion strains, locus YLR039C, strain RIC1, active compounds read low 1.06 | S. cerevisiae deletion strains, locus YLR058C, strain SHM2, active compounds read low 1.02 | S. cerevisiae deletion strains, locus YLR102C, strain apc9, active compounds read low 1.01 | S. cerevisiae deletion strains, locus YLR262C, strain YPT6, active compounds read low 1.07 | S. cerevisiae deletion strains, locus YLR268W, strain sec22, active compounds read low 1.02 | S. cerevisiae deletion strains, locus YLR330W, strain CHS5, active compounds read low 1.02 | S. cerevisiae deletion strains, locus YLR342W, strain FKS1 (second series), active compounds read low 1.05 | S. cerevisiae deletion strains, locus YLR371W, strain rom2, active compounds read low 1.01 | S. cerevisiae deletion strains, locus YLR418C, strain cdc73, active compounds read low 1.03 | S. cerevisiae deletion strains, locus YML016C, strain PPZ1, active compounds read low 1.01 | S. cerevisiae deletion strains, locus YML032C, strain rad52, active compounds read low 1.01 | S. cerevisiae deletion strains, locus YML124C, strain tub3, active compounds read low 1.04 | S. cerevisiae deletion strains, locus YMR078C, strain ctf18, active compounds read low 1.01 | S. cerevisiae deletion strains, locus YMR223W, strain ubp8, active compounds read low 1.02 | [2] 1.04 | S. cerevisiae deletion strains, locus YNL067W, strain RPL9B, active compounds read low 1.02 | S. cerevisiae deletion strains, locus YNL128W, strain TEP1, active compounds read low 1.04 | S. cerevisiae deletion strains, locus YNL233W, strain BNI4, active compounds read low 1.02 | S. cerevisiae deletion strains, locus YNL250W, strain rad50, active compounds read low 1.04 | S. cerevisiae deletion strains, locus YNL271C, strain bni1, active compounds read low 1.02 | S. cerevisiae deletion strains, locus YNL298W, strain CLA4, active compounds read low 1.02 | S. cerevisiae deletion strains, locus YNL307C, strain MCK1, active compounds read low 1.01 | S. cerevisiae deletion strains, locus YNL322C, strain KRE1, active compounds read low 1.02 | S. cerevisiae deletion strains, locus YNR052C, strain pop2, active compounds read low 1.02 | S. cerevisiae deletion strains, locus YOL012C, strain htz1 0.795 | S. cerevisiae deletion strains, locus YOL147C, strain pex11, active compounds read low 1.01 | S. cerevisiae deletion strains, locus YOR061W, strain CKA2, active compounds read low 1.01 | S. cerevisiae deletion strains, locus YOR069W, strain VPS5, active compounds read low 1.01 | S. cerevisiae deletion strains, locus YOR136W, strain idh2, active compounds read low 1.02 | S. cerevisiae deletion strains, locus YOR144C, strain elg1, active compounds read low 1.01 | S. cerevisiae deletion strains, locus YOR184W, strain ser1, active compounds read low 1.02 | S. cerevisiae deletion strains, locus YOR316C, strain cot1, active compounds read low 1.02 | [3] 1.04 | S. cerevisiae deletion strains, locus YPR119W, strain clb2, active compounds read low 1.01 | S. cerevisiae deletion strains, locus YPR141C, strain kar3, active compounds read low 1.02 | S. cerevisiae deletion strains, locus YPR163C, strain tif3, active compounds read low 1.01 | S. cerevisiae deletion strains, locus YPR167C, strain met16, active compounds read low 1.02 | S. cerevisiae deletion strains, strain wtn01, active compounds read low 1.01 | S. cerevisiae strains, strain wild type, active compounds read low 1.02
